Compounds without any hit were thinned out: in the full panel of roughly 79,000, 15% have a hit. Cut-off read from the data, not from the text of the source: active = growth inhibition above about 70%; inactive = the rest.
Columns and labels:
[1] = NCI Yeast Anticancer Drug Screen. Data for the rad50 strain (AID 155);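 note: 0% = growth of vehicle-only cultures of the same strain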; conditions: S. cerevisiae rad50 strain growth inhibition; at 50.0 µM; stronger effect = higher value
Method in brief: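 Growth of the mutant yeast was measured after compound exposure and referenced to vehicle-treated cultures.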

[2] = NCI Yeast Anticancer Drug Screen. Data for the mec2-1 strain (AID 157); conditions: S. cerevisiae mec2-1 strain, at 50.0 µM, stronger effect = higher value
Method in brief: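 Each compound was tested on mec2-1 yeast, a strain altered in DNA damage repair or cell cycle control. Growth inhibition is reported relative to vehicle.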

[3] = NCI Yeast Anticancer Drug Screen. Data for the sgs1 mgt1 strain (AID 161);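 note: 0% = growth of cultures given vehicle only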; conditions: S. cerevisiae sgs1 mgt1 strain, at 50.0 µM, stronger effect = higher value
Method in brief: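 Read-out: growth inhibition vs vehicle controls. Cells: mutant yeast strain deficient in DNA damage repair.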

[4] = NCI Yeast Anticancer Drug Screen. Data for the cln2 rad14 strain (AID 165);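 note: 0% = growth equal to vehicle treated cultures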; conditions: S. cerevisiae cln2 rad14 strain, at 50.0 µM, stronger effect = higher value
Method in brief: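 Test compounds were added to cln2 rad14 yeast cultures; inhibition of growth was then determined by comparison with vehicle treatment.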

[5] = NCI Yeast Anticancer Drug Screen. Data for the bub3 strain (AID 167); conditions: S. cerevisiae bub3 mutant strain, at 50.0 µM, stronger effect = higher value
Method in brief: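 Whole-cell yeast assay. The mutant strain was incubated with compounds, and growth inhibition was determined by comparison with vehicle-treated cells.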

[6] = NCI Yeast Anticancer Drug Screen. Data for the mlh1 rad18 strain (AID 175); conditions: S. cerevisiae mlh1 rad18 strain growth inhibition; at 50.0 µM; stronger effect = higher value
Method in brief: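 Inhibition values reflect reduced growth of mutant yeast versus vehicle-treated controls following compound exposure; the mutations affect DNA damage repair.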

Measured: growth inhibition

NC(N)=NC1NCC(=O)S1 (centres undefined)
inactive: [1] 0.2% | [2] -5.65% | [3] 4.3% | [4] 4.6% | [5] 7.15% | [6] 21.9%

CCCCCCCCCCCC(=O)NC(=S)Nc1ccc(C)c(C)c1
inactive: [1] 8.65% | [2] 58.2% | [3] 54.6% | [4] -13.6% | [5] 57.5% | [6] 36.9%

CCc1c(O)c2c([nH]c1=O)SC(C)(C)CC2=NCC(C)C
inactive: [1] -23.8% | [2] -33.5% | [3] -16.9% | [4] -2.45% | [5] -43.6% | [6] 9.15%

CCN(CC(=O)O)C(=O)c1cccnc1
inactive: [1] -17.9% | [2] 4.05% | [3] -33.4% | [4] -28.7% | [5] -6.6% | [6] -6.4%
